Calls of active or inactive are those of the source. Calls follow the shape of the dose curve; as a rule, active = well fitted curve in the direction sought with a large enough effect in the repeat runs; inconclusive = weak or mixed curves; inactive = flat fitted curve, though single readings scatter. Residues, ends and D or L forms follow the SMILES beside them.
assay: qHTS assay to test for compound auto fluorescence at 460 nm (blue) in HepG2 cells (AID 720687); conditions: autofluorescence 405/460 nm, 1 h; series mostly up to 91.3 µM
From the text: U.S. Tox21 Program National Center for Advancing Translational Sciences [NCATS] NIH Chemical Genomics Center [NCGC] U.S. Environmental Protection Agency [EPA] National Institutes of Environmental Health Sciences [NIEHS] National Toxicology Program [NTP] U.S. Food and Drug Administration [FDA] Tox21 Assay Overview: Compound auto fluorescence often interferes with screening of the compound library against various biological targets and signaling pathways. Some of these compounds may have fluorophoric properties. Such properties may interfere with the assay outputs resulting in false positives and/or negatives. To decrease such complications and ensure the compound activities are relevant in terms of biological response, the Tox21 10K compound library was screened for auto fluorescence. From the fluorophores used as reporter signals in our screening assays, the auto fluorescence equivalencies of compounds against three fluorophores have been evaluated: Triamterene, Fluorescein and Rose Bengal sodium for blue, green and red fluorescence, respectively. The fluorescence intensities were measured using Excitation/Emission wavelengths at 405/460nm, 485/535nm and 540/590nm for blue, green and red labels, respectively. This assay includes the blue fluorescence data.
Tox21 Assay Protocol Summary: 2,000 HepG2 cells in 5 uL of culture medium (MEM containing 10% FBS) per well were dispensed into black wall/clear bottom 1536-well plates using a Multidrop Combi Dispenser (ThermoFisher Scientific, Waltham, MA). The assay plates were incubated overnight at 37 C to allow cell attachment to the well bottom, followed by the transfer of 23 nL compound or DMSO vehicle by a pintool work station (Kalypsys , San Diego, CA). After the assay plates were incubated for 1 hr at 37 C and 5% CO2, fluorescence intensities in the assay plates were measured by an Envision (PerkinElmer, Shelton, CT) plate reader using three labels for measuring blue, green and red fluorescence at […] 460, 535 and 590 nm respectively.

Compound	outcome
O=S(=O)(O)c1ccc2cc(O)ccc2c1	inactive
O=C(O)c1[nH]n(-c2ccc(S(=O)(=O)O)cc2)c(=O)c1N=Nc1ccc(S(=O)(=O)O)cc1	inactive
CCCNC(=O)NS(=O)(=O)c1ccc(Cl)cc1	inactive
Cn1cc[nH]c1=S	inactive
Nc1ccc(S(=O)(=O)c2ccc(N)cc2)cc1	inactive
O=C(O)CS	inactive
NS(=O)(=O)c1cc(C(=O)O)c(NCc2ccco2)cc1Cl	inactive
Cc1ccc(S(=O)(=O)NC(=O)NN2CCCCCC2)cc1	inactive
NC(N)=O	inactive
CCCCC1C(=O)N(c2ccccc2)N(c2ccccc2)C1=O	inactive
COC(=O)[C@H](Cc1ccccc1)NC(=O)[C@@H](N)CC(=O)O (H-Asp-Phe-OMe)	inactive
CCCC(O)C(CC)CO (stereo not given)	inactive
CCC1(c2ccccc2)C(=O)NCNC1=O	inactive
CC(=O)OCC(COC(C)=O)OC(C)=O	inactive
Nc1ccc(O)c(C(=O)O)c1	inactive
N=C(N)c1ccc(OCCCCCOc2ccc(C(=N)N)cc2)cc1	inactive
CC1(C)[C@@H]2CC[C@@]1(C)C(=O)C2	inactive
O=C(c1ccccc1)C(O)c1ccccc1 (stereo not given)	inactive
Nc1ccn([C@H]2CC[C@@H](CO)O2)c(=O)n1	inactive
O=C(O)CCCCCCCC(=O)O	inactive

Compound	outcome
CNC[C@H](O)c1cccc(O)c1	inactive
CC(=O)NS(=O)(=O)c1ccc(N)cc1	inactive
O=C(O)CCC(=O)O	inactive
O=C1CN(/N=C/c2ccc([N+](=O)[O-])o2)C(=O)N1	inactive
C[C@]12C=CC(=O)C=C1CC[C@@H]1[C@@H]2[C@@H](O)C[C@@]2(C)[C@H]1CC[C@]2(O)C(=O)CO	inactive
CC(=O)Nc1nnc(S(N)(=O)=O)s1	inactive
CCCCC(CC)COC(=O)/C=C/c1ccc(OC)cc1 (stereo not given)	inactive
Cc1cc(=O)n(-c2ccccc2)n1C	inactive
OC(Cn1cncn1)(Cn1cncn1)c1ccc(F)cc1F	inactive
NC(=O)c1cnccn1	inactive
Cc1cn([C@H]2C[C@H](N=[N+]=[N-])[C@@H](CO)O2)c(=O)[nH]c1=O	inactive
CC(C)[C@@H]1CC[C@@H](C)C[C@H]1O	inactive
NC(=O)c1ccccc1O	inactive
O=C(c1ccccc1)c1ccccc1	inactive
Cc1ccc(O)cc1	inactive
Nc1ccc(C(=O)O)cc1	inactive
O=C(O)c1cccnc1	inactive
COc1ccc2[nH]cc(CCNC(C)=O)c2c1	inactive
O=c1ccc2ccccc2o1	inactive
CC(C)(Oc1ccc(C2CC2(Cl)Cl)cc1)C(=O)O (stereo not given)	inactive
